Screen size: about 48,000 compounds; about 13,000 (27%) showed an effect of 50% or more. The list shows a part of the results.

For this assay, the system named is Wolbachia pipientis. In words: Anti-Wolbachia Cell-Based Screen. It counts as functional. Details: scale not given: in the data most compounds retested in dose-response had high values. To be noted: 5 µM.
Take `COCC(=O)N1CCC2(CCc3ccc(F)cc32)CC1.Cl`: the “Percent Effect” value is reported as -16.21%.

As to `CS(=O)(=O)NC1CCN(C(=O)NCc2cccnc2)CC1`, the “Percent Effect” value is reported as 127.5%.

For the molecule `Cc1ccc(C(F)(F)F)cc1NC(=O)C1CCCN1` (stereo not given), the “Percent Effect” value turned out to be 84.86%.

Consider `CCCc1cc(CN(C)C2CCSCC2)n[nH]1`, for which the “Percent Effect” value was -21.94%.

For `CC(C)NS(=O)(=O)c1cc(C(=O)O)cc(-c2ccc3c(c2)OCCO3)c1`, the “Percent Effect” value is reported as -21.29%.

With `CN(C)c1cc(CNC(=O)c2ccc(F)cc2F)ccn1`, the “Percent Effect” value is 0.296%.

For the molecule `CCN1CCN(C)C2(CCN(Cc3ccc(C)o3)CC2)C1=O.O=C(O)C(F)(F)F.O=C(O)C(F)(F)F`, the “Percent Effect” value turned out to be -15.65%.

With `CC(=O)N1CCN2C[C@H](CO)[C@@H](c3ccccc3)[C@H]2C1`, the “Percent Effect” value worked out at 95.75%.

In the case of `O=C(NC1(c2nccs2)CCCC1)c1[nH]nc(C2CC2)c1Cl`, the “Percent Effect” value is on record as -0.1495%.

On to `Cc1c[nH]c(C2COCCN2C(=O)CCc2c(C)n[nH]c2C)n1` (stereo not given), for which the “Percent Effect” value amounted to 111%.

Consider `COCCCN1CCC(NC2CSCCc3ccccc32)CC1` (stereo not given), for which the “Percent Effect” value is on record as 3.161%.

With `Nc1ccnc(C(=O)N2CCCC3(CCC(=O)N(C4CCCC4)C3)C2)c1` (stereo not given), the “Percent Effect” value was 1.558%.

Take `CS(=O)(=O)N1C[C@@H](C(=O)Nc2cnccn2)C[C@H]2OCC[C@H]21`: the “Percent Effect” value is on record as -10.64%.

For the molecule `Cc1ccccc1OC1CN(Cc2c(C)nc3ccccn23)C1`, the “Percent Effect” value is given as -115.8%.

For the molecule `CCC(C)NC(=O)c1cc(S(=O)(=O)N(C)C)c(C)s1` (stereo not given), the “Percent Effect” value is recorded as 107%.

Take `O=C(NC[C@H]1OC[C@@H](NC2CCOCC2)[C@@H]1O)c1cccs1`: the “Percent Effect” value is on record as -3.226%.

As for `COc1ncccc1CNC(=O)c1csc(Br)c1`, the “Percent Effect” value was -3.895%.

With `O=C(NCCNc1ccccn1)NCC1CCS(=O)(=O)C1` (stereo not given), the “Percent Effect” value is 7.118%.

Regarding `COCCN1C(=O)CC[C@]12CC[C@@H](NC(=O)c1cc(C)on1)CC2`, the “Percent Effect” value was -11.81%.

With `CCc1nnc(CN(C)C[C@@H]2CCCN3CCCC[C@H]23)o1`, the “Percent Effect” value is given as -11.52%.

Consider `c1cncc(CN(CCCn2ccnc2)CC2CCOC2)c1` (stereo not given), for which the “Percent Effect” value worked out at 114.4%.

For `N#Cc1ccc(N2CCN(c3ccc4nncn4n3)CC2)nc1`, the “Percent Effect” value was -1.975%.

For the molecule `CC(=O)NCc1ccc(C(=O)N2CCCC2c2cnn(C)c2)cc1` (stereo not given), the “Percent Effect” value was determined as 89.24%.

On to `Cc1cc(C(=O)Nc2ccc(N3CCCC3)cn2)ccc1-n1cncn1`, for which the “Percent Effect” value stood at -6.985%.

As for `COC(=O)c1cccc(C(=O)N2CCCC(n3cncn3)C2)c1` (stereo not given), the “Percent Effect” value turned out to be 108.5%.

(Values after ChEMBL document CHEMBL3988442, “University of Dundee, Small-Polar-MMV Screening Library” (2021).)
